± gives the standard deviation of the averaged measurements.
Experiments:
Test in all cases: promoter activity interaction Z-score (Lux/OD deviation from empty-vector control); higher = stronger promoter induction by the compound
[1] = system: E. coli BW25113 acrABp lux reporter
Procedure, shortened: (§1)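 Wild-type E. coli BW25113 and three single-gene deletion strains, each carrying a low-copy luxCDABE promoter reporter, were grown at 37°C in 40 µl LB Lennox per well of a 384-well plate. Every compound was applied at four 1:2 dilutions in biological duplicates, and OD600 and luminescence were read every 30 min for 12 h. Integration covered 0–8 h for wild type and 1–9 h for deletion strains, and wells under 10% of the median growth value were removed. Scores are Z-transformed residuals of growth-normalised luminescence fitted against a control.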

[2] = system: E. coli BW25113 marRABp lux reporter
Procedure, shortened: as §1

[3] = system: E. coli BW25113 micFp lux reporter
Procedure, shortened: as §1

[4] = system: E. coli BW25113 ompFp lux reporter
Procedure, shortened: as §1

[5] = system: E. coli BW25113 robp lux reporter
Procedure, shortened: as §1

[6] = system: E. coli BW25113 soxSp lux reporter
Procedure, shortened: as §1

[7] = system: E. coli BW25113 tolCp lux reporter
Procedure, shortened: as §1

[8] = 0.11 µg/ml, genetic background: wild type
[9] = 0.11 µg/ml, genetic background: ΔmarA
[10] = 0.11 µg/ml, genetic background: Δrob
[11] = 0.11 µg/ml, genetic background: ΔsoxS
[12] = 0.21 µg/ml, genetic background: wild type
[13] = 0.21 µg/ml, genetic background: ΔmarA
[14] = 0.21 µg/ml, genetic background: Δrob
[15] = 0.21 µg/ml, genetic background: ΔsoxS
[16] = 0.43 µg/ml, genetic background: wild type
[17] = 0.43 µg/ml, genetic background: ΔmarA
[18] = 0.43 µg/ml, genetic background: Δrob
[19] = 0.43 µg/ml, genetic background: ΔsoxS
[20] = 0.86 µg/ml, genetic background: wild type
[21] = 0.86 µg/ml, genetic background: ΔmarA
[22] = 0.86 µg/ml, genetic background: Δrob
[23] = 0.86 µg/ml, genetic background: ΔsoxS

Cc1ncc([N+](=O)[O-])n1CCO [Metronidazole]
promoter activity interaction Z-score [1, 8]: 0.0148 ± 0.051
promoter activity interaction Z-score [1, 9]: 0.993 ± 0.18
promoter activity interaction Z-score [1, 10]: 0.102 ± 0.12
promoter activity interaction Z-score [1, 11]: 0.194 ± 0.31
promoter activity interaction Z-score [1, 12]: -0.197 ± 0.0096
promoter activity interaction Z-score [1, 13]: -0.0386 ± 0.09
promoter activity interaction Z-score [1, 14]: 0.0596 ± 0.14
promoter activity interaction Z-score [1, 15]: 0.187 ± 0.31
promoter activity interaction Z-score [1, 16]: -0.222 ± 0.18
promoter activity interaction Z-score [1, 17]: 0.706 ± 0.8
promoter activity interaction Z-score [1, 18]: -0.0336 ± 0.17
promoter activity interaction Z-score [1, 19]: 0.0816 ± 0.12
promoter activity interaction Z-score [1, 20]: 0.191 ± 0.025
promoter activity interaction Z-score [1, 21]: 0.645 ± 0.49
promoter activity interaction Z-score [1, 22]: 0.143 ± 0.34
promoter activity interaction Z-score [1, 23]: -0.0136 ± 0.22
promoter activity interaction Z-score [2, 8]: 0.18 ± 0.22
promoter activity interaction Z-score [2, 9]: -0.0383 ± 0.16
promoter activity interaction Z-score [2, 10]: -0.0923 ± 0.23
promoter activity interaction Z-score [2, 11]: -0.209 ± 0.08
promoter activity interaction Z-score [2, 12]: 0.0869 ± 0.33
promoter activity interaction Z-score [2, 13]: -0.213 ± 0.16
promoter activity interaction Z-score [2, 14]: 0.0389 ± 0.047
promoter activity interaction Z-score [2, 15]: 0.0145 ± 0.012
promoter activity interaction Z-score [2, 16]: -0.113 ± 0.25
promoter activity interaction Z-score [2, 17]: 0.07 ± 0.011
promoter activity interaction Z-score [2, 18]: 0.119 ± 0.23
promoter activity interaction Z-score [2, 19]: -0.0739 ± 0.18
promoter activity interaction Z-score [2, 20]: 0.0285 ± 0.35
promoter activity interaction Z-score [2, 21]: 0.0853 ± 0.054
promoter activity interaction Z-score [2, 22]: 0.0343 ± 0.03
promoter activity interaction Z-score [2, 23]: -0.0303 ± 0.042
promoter activity interaction Z-score [3, 8]: -0.0559 ± 0.11
promoter activity interaction Z-score [3, 9]: -0.0152 ± 0.0074
promoter activity interaction Z-score [3, 10]: 0.0206 ± 0.0032
promoter activity interaction Z-score [3, 11]: -0.264 ± 0.11
promoter activity interaction Z-score [3, 12]: -0.327 ± 0.068
promoter activity interaction Z-score [3, 13]: -0.09496 ± 0.00031
promoter activity interaction Z-score [3, 14]: -0.0735 ± 0.081
promoter activity interaction Z-score [3, 15]: -0.0751 ± 0.037
promoter activity interaction Z-score [3, 16]: -0.152 ± 0.26
promoter activity interaction Z-score [3, 17]: -0.0333 ± 0.092
promoter activity interaction Z-score [3, 18]: -0.000559 ± 0.02
promoter activity interaction Z-score [3, 19]: -0.18 ± 0.06
promoter activity interaction Z-score [3, 20]: -0.0833 ± 0.079
promoter activity interaction Z-score [3, 21]: 0.00541 ± 0.1
promoter activity interaction Z-score [3, 22]: -0.0861 ± 0.014
promoter activity interaction Z-score [3, 23]: -0.189 ± 0.084
promoter activity interaction Z-score [4, 8]: 0.217 ± 0.3
promoter activity interaction Z-score [4, 9]: 0.187 ± 0.0061
promoter activity interaction Z-score [4, 10]: -0.155 ± 0.074
promoter activity interaction Z-score [4, 11]: -0.0733 ± 0.12
promoter activity interaction Z-score [4, 12]: -0.138 ± 0.22
promoter activity interaction Z-score [4, 13]: -0.0604 ± 0.18
promoter activity interaction Z-score [4, 14]: 0.261 ± 0.17
promoter activity interaction Z-score [4, 15]: 0.2636 ± 0.0018
promoter activity interaction Z-score [4, 16]: -0.0385 ± 0.54
promoter activity interaction Z-score [4, 17]: 0.144 ± 0.29
promoter activity interaction Z-score [4, 18]: 0.609 ± 0.017
promoter activity interaction Z-score [4, 19]: 0.11 ± 0.042
promoter activity interaction Z-score [4, 20]: 0.547 ± 0.5
promoter activity interaction Z-score [4, 21]: 1.12 ± 0.3
promoter activity interaction Z-score [4, 22]: 0.862 ± 0.19
promoter activity interaction Z-score [4, 23]: 0.815 ± 0.34
promoter activity interaction Z-score [5, 8]: 0.061 ± 0.23
promoter activity interaction Z-score [5, 9]: 0.425 ± 0.28
promoter activity interaction Z-score [5, 10]: 0.355 ± 0.21
promoter activity interaction Z-score [5, 11]: -0.235 ± 0.13
promoter activity interaction Z-score [5, 12]: 0.165 ± 0.35
promoter activity interaction Z-score [5, 13]: -0.111 ± 0.75
promoter activity interaction Z-score [5, 14]: 0.8 ± 0.29
promoter activity interaction Z-score [5, 15]: 0.979 ± 1.1
promoter activity interaction Z-score [5, 16]: 0.177 ± 0.99
promoter activity interaction Z-score [5, 17]: 0.7 ± 0.077
promoter activity interaction Z-score [5, 18]: 0.452 ± 0.054
promoter activity interaction Z-score [5, 19]: -0.0713 ± 0.41
promoter activity interaction Z-score [5, 20]: 0.378 ± 0.83
promoter activity interaction Z-score [5, 21]: 0.776 ± 0.22
promoter activity interaction Z-score [5, 22]: 0.36 ± 0.24
promoter activity interaction Z-score [5, 23]: 0.489 ± 0.32
promoter activity interaction Z-score [6, 8]: 0.0487 ± 0.14
promoter activity interaction Z-score [6, 9]: 0.0513 ± 0.066
promoter activity interaction Z-score [6, 10]: -0.047 ± 0.051
promoter activity interaction Z-score [6, 11]: -0.0356 ± 0.017
promoter activity interaction Z-score [6, 12]: -0.0569 ± 0.11
promoter activity interaction Z-score [6, 13]: -0.088 ± 0.048
promoter activity interaction Z-score [6, 14]: 0.106 ± 0.0032
promoter activity interaction Z-score [6, 15]: 0.0415 ± 0.21
promoter activity interaction Z-score [6, 16]: 0.0827 ± 0.065
promoter activity interaction Z-score [6, 17]: -0.0818 ± 0.06
promoter activity interaction Z-score [6, 18]: 0.0852 ± 0.18
promoter activity interaction Z-score [6, 19]: 0.0431 ± 0.011
promoter activity interaction Z-score [6, 20]: 0.036 ± 0.026
promoter activity interaction Z-score [6, 21]: -0.085 ± 0.049
promoter activity interaction Z-score [6, 22]: -0.132 ± 0.058
promoter activity interaction Z-score [6, 23]: 0.0974 ± 0.06
promoter activity interaction Z-score [7, 8]: -0.237 ± 0.51
promoter activity interaction Z-score [7, 9]: 0.544 ± 0.53
promoter activity interaction Z-score [7, 10]: -0.201 ± 0.23
promoter activity interaction Z-score [7, 11]: 0.183 ± 0.079
promoter activity interaction Z-score [7, 12]: -0.938 ± 0.4
promoter activity interaction Z-score [7, 13]: -0.0891 ± 0.26
promoter activity interaction Z-score [7, 14]: 0.158 ± 0.57
promoter activity interaction Z-score [7, 15]: -0.129 ± 0.43
promoter activity interaction Z-score [7, 16]: -0.953 ± 0.17
promoter activity interaction Z-score [7, 17]: 0.401 ± 1.3
promoter activity interaction Z-score [7, 18]: -0.12 ± 0.26
promoter activity interaction Z-score [7, 19]: -0.386 ± 0.015
promoter activity interaction Z-score [7, 20]: 0.119 ± 0.47
promoter activity interaction Z-score [7, 21]: 0.316 ± 0.49
promoter activity interaction Z-score [7, 22]: -0.271 ± 1.3
promoter activity interaction Z-score [7, 23]: 0.345 ± 0.71

From the supplement of paper PMC12282887
